Paper PMC7862700, “An all-to-all approach to the identification of sequence-specific readers for epigenetic DNA modifications on cytosine”

How the values were obtained:
Experiment in all cases: DAPPL (digital affinity profiling via proximity ligation, sequencing); 10 mM Tris-HCl pH 7.5, 50 mM NaCl, 1 mM DTT, 4% glycerol, room temperature, 30 min; GST-TFs on glutathione beads, 16-mer random dsDNA library, 0.1% formaldehyde crosslink after washing; high values mean tight binding
Details in all cases: protein: recombinant; tags: N-terminal GST; dsDNA, one strand shown
ELK1 = molecular target: T1, ELK1 (Homo sapiens, UniProt P19419 1-428)
T1 sequence: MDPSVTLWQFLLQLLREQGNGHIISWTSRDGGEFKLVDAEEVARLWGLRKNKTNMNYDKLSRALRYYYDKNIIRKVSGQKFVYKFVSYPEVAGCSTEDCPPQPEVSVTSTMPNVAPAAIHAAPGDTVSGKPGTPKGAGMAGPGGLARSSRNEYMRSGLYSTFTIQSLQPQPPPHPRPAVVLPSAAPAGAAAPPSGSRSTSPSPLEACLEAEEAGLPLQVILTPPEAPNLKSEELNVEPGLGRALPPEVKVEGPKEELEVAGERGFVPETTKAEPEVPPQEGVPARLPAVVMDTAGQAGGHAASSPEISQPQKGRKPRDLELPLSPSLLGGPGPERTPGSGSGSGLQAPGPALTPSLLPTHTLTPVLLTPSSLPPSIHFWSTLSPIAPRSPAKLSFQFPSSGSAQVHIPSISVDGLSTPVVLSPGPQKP
Method in brief: (§1)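 Sequencing on an Illumina NextSeq500 followed washing, crosslinking with 0.1% formaldehyde, proximity ligation (BsaI/T4 ligase, 1 h, 37 °C) and PCR amplification of pools that had been incubated for 30 min at room temperature with 200 nmole of a random double-stranded 16-mer DNA library in Tris/NaCl/DTT/glycerol buffer. Each pool held DNA-barcoded human transcription factors, expressed in yeast as GST fusions and captured on glutathione beads, plus a tag-only sample. Binding signal is a hexamer's read frequency for a factor divided by its frequency in the tag-only sample.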

GABPA = molecular target: T2, GABPA (Homo sapiens, UniProt Q06546 1-454)
T2 sequence: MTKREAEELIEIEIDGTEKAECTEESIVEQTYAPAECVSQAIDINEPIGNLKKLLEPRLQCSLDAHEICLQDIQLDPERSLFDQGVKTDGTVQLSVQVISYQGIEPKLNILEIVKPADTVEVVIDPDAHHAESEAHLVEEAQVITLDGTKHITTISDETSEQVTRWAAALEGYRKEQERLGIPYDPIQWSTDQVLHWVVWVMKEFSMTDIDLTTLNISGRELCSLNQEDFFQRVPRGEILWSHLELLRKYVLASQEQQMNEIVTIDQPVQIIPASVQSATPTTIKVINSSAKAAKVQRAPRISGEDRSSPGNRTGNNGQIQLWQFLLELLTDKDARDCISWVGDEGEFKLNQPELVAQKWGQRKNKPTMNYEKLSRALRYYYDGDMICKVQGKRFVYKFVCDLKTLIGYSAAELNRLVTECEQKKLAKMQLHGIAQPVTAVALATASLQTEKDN
Method in brief: as §1

ERG = molecular target: T3, ERG (Homo sapiens, UniProt P11308 1-479)
T3 sequence: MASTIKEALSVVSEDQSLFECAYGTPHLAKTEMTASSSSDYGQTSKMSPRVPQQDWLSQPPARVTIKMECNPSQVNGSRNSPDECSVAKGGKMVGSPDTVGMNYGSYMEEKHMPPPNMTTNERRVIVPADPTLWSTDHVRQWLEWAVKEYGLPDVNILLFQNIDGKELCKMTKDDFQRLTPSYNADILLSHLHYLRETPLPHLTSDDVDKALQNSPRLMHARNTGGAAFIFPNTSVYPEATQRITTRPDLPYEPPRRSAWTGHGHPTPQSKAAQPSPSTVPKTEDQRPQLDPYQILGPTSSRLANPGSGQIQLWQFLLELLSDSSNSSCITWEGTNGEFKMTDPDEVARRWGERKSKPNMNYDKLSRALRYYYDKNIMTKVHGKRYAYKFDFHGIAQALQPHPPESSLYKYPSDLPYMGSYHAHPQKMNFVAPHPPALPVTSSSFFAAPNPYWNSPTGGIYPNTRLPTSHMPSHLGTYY
Method in brief: as §1

ELF1 = ELF1 (Homo sapiens, UniProt P32519 1-619)
Method in brief: as §1

EHF = molecular target: T4, EHF (Homo sapiens, UniProt Q9NZC4 1-300)
T4 sequence: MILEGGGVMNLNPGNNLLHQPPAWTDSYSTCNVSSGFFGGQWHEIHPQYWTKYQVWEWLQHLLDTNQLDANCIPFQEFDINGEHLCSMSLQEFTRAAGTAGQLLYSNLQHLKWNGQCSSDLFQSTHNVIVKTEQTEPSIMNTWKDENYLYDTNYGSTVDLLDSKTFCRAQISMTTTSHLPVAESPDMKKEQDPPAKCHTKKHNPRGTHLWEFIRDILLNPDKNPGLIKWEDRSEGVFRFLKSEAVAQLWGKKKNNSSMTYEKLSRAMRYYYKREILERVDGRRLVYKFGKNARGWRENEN
Method in brief: as §1

SPIB = SPIB (Homo sapiens, UniProt Q01892 1-262)
Method in brief: as §1

FEV = molecular target: T5, FEV (Homo sapiens, UniProt Q99581 1-238)
T5 sequence: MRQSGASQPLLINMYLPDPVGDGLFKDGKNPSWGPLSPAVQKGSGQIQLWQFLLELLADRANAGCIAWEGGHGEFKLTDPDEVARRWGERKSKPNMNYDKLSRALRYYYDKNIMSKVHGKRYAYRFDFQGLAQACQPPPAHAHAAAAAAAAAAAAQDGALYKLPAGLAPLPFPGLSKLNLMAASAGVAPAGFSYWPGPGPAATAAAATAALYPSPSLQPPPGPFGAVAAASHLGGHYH
Method in brief: as §1

ETV5 = ETV5 (Homo sapiens, UniProt P41161 1-510)
Method in brief: as §1

ELF4 = ELF4 (Homo sapiens, UniProt Q99607 1-663)
Method in brief: as §1

ELK4 = molecular target: T6, ELK4 (Homo sapiens, UniProt P28324-2 1-405)
T6 sequence: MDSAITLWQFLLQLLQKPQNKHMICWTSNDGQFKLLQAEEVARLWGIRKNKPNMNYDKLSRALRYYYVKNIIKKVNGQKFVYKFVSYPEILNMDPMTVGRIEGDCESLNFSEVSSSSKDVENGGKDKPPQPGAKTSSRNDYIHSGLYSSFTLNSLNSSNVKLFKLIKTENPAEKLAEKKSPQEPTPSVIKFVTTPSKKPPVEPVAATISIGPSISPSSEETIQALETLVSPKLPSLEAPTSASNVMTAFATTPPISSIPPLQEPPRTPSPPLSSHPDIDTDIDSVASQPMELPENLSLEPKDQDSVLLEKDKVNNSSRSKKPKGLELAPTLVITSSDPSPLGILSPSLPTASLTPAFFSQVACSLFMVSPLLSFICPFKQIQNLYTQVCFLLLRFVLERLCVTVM
Method in brief: as §1

ETV2 = molecular target: T7, ETV2 (Homo sapiens, UniProt O00321 1-342)
T7 sequence: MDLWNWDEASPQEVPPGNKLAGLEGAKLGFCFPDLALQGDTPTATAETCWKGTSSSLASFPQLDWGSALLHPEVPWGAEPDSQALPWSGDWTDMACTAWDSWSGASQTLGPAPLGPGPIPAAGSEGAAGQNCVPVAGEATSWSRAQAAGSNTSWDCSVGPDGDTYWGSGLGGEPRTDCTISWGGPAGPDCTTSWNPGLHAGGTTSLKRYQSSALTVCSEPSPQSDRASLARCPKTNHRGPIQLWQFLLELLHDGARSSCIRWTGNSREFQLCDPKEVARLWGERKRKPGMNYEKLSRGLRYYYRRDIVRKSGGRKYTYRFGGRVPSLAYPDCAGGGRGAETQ
Method in brief: as §1

ELF3 = molecular target: T8, ELF3 (Homo sapiens, UniProt P78545 1-371)
T8 sequence: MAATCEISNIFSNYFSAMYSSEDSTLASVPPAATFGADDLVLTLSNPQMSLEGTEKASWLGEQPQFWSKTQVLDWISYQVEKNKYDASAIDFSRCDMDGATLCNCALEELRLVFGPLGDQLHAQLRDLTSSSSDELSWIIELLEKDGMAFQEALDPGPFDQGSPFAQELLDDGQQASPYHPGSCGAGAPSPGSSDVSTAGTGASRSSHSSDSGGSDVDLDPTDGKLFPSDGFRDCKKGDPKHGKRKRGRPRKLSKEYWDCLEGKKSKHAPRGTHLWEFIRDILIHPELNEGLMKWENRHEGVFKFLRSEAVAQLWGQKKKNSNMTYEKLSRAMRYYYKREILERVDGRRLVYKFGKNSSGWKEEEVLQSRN
Method in brief: as §1

ETV1 = ETV1 (Homo sapiens, UniProt P50549 1-477)
Method in brief: as §1

ERF = molecular target: T9, ERF (Homo sapiens, UniProt P50548 1-548)
T9 sequence: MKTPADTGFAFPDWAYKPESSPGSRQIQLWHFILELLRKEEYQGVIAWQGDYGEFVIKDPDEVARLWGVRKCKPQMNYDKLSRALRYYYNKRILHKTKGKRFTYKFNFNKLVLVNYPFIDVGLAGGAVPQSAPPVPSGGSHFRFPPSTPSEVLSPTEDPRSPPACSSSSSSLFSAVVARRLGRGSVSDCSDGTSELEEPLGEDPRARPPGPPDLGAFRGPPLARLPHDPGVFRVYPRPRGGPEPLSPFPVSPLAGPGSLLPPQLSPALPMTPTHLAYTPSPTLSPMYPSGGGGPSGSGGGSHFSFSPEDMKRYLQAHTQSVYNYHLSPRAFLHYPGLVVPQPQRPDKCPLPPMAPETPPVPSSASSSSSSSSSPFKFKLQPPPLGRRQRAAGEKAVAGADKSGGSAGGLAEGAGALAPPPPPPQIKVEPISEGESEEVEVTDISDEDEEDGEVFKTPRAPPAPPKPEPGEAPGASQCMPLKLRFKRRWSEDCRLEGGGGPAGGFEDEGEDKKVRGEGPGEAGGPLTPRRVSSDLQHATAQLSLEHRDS
Method in brief: as §1

ETV3L = molecular target: T10, ETV3L (Homo sapiens, UniProt Q6ZN32 1-361)
T10 sequence: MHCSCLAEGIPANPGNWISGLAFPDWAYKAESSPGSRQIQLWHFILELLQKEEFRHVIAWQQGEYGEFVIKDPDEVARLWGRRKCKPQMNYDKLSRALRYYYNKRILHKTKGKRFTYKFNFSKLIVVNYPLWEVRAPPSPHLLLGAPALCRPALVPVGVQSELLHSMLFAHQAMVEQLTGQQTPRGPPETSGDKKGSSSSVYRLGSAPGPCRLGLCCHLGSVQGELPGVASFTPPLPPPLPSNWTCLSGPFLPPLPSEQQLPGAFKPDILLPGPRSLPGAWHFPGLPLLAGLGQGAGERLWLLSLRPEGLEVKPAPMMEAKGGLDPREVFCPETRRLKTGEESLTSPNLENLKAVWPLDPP
Method in brief: as §1

ETS2 = molecular target: T11, ETS2 (Homo sapiens, UniProt P15036 1-469)
T11 sequence: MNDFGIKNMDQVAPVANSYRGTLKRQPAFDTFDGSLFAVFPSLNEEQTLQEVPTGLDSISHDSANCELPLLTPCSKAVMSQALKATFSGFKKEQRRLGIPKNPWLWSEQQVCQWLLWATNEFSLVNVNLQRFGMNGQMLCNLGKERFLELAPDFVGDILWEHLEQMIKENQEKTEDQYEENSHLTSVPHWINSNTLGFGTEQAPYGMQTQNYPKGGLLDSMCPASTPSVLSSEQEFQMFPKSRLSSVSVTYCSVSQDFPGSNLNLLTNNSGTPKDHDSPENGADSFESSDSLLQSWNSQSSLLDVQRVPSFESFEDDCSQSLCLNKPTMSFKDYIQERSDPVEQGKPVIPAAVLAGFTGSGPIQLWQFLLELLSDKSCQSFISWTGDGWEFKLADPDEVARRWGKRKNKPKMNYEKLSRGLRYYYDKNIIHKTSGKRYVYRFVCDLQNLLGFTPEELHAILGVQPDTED
Method in brief: as §1

SPDEF = molecular target: T12, SPDEF (Homo sapiens, UniProt O95238 1-335)
T12 sequence: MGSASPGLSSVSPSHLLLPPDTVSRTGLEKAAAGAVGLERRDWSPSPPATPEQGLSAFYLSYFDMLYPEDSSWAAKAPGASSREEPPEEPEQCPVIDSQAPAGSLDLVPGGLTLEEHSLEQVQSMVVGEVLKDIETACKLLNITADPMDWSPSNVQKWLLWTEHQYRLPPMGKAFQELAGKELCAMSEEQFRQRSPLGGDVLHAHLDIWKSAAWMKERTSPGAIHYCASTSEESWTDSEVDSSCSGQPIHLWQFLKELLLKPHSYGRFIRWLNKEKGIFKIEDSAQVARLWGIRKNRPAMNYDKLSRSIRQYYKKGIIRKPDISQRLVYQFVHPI
Method in brief: as §1

ETV3 = molecular target: T13, ETV3 (Homo sapiens, UniProt P41162-2 1-143)
T13 sequence: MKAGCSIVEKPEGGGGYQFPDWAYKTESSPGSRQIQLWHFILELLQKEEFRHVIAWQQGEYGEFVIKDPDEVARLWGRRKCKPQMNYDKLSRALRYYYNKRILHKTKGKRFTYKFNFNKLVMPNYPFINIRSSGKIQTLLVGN
Method in brief: as §1

ETV6 = ETV6 (Homo sapiens, UniProt P41212 1-452)
Method in brief: as §1

ELF1, sequence (P32519 whole entry): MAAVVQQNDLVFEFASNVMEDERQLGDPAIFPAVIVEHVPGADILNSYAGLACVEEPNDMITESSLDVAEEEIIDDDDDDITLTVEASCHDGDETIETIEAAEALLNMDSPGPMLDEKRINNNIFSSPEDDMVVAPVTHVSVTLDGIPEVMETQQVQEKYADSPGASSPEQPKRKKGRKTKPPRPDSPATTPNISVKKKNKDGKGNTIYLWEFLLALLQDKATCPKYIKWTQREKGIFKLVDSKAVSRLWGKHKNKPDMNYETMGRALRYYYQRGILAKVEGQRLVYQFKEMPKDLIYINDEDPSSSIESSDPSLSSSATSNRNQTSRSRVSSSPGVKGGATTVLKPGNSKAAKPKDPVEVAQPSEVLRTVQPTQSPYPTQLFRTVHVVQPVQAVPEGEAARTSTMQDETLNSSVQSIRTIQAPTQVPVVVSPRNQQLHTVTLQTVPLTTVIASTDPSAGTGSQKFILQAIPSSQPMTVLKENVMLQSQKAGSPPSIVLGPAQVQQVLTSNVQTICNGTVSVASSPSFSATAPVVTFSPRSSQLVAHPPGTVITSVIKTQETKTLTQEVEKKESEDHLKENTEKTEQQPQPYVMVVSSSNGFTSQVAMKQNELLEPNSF
ETV1, sequence (P50549 whole entry): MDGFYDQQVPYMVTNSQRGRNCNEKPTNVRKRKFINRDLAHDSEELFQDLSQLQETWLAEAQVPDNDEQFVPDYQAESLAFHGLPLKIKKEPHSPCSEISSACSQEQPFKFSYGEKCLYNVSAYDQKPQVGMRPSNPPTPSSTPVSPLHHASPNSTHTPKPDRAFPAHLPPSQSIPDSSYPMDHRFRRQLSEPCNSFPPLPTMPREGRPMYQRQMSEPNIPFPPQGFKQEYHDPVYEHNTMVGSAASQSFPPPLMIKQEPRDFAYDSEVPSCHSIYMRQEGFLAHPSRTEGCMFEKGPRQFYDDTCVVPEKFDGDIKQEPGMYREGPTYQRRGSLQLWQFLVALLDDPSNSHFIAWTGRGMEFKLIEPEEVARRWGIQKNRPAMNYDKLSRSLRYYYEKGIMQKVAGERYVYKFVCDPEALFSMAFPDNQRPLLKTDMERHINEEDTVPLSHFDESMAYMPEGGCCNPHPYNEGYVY
SPIB, sequence (Q01892 whole entry): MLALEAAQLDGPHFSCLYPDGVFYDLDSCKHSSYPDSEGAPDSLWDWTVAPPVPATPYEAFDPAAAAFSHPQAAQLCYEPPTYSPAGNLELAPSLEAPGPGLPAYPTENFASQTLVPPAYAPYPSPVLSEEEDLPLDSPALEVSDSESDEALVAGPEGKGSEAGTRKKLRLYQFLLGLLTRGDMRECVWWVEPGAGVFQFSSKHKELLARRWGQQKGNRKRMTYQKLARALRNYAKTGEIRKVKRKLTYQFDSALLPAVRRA
ELF4, sequence (Q99607 whole entry): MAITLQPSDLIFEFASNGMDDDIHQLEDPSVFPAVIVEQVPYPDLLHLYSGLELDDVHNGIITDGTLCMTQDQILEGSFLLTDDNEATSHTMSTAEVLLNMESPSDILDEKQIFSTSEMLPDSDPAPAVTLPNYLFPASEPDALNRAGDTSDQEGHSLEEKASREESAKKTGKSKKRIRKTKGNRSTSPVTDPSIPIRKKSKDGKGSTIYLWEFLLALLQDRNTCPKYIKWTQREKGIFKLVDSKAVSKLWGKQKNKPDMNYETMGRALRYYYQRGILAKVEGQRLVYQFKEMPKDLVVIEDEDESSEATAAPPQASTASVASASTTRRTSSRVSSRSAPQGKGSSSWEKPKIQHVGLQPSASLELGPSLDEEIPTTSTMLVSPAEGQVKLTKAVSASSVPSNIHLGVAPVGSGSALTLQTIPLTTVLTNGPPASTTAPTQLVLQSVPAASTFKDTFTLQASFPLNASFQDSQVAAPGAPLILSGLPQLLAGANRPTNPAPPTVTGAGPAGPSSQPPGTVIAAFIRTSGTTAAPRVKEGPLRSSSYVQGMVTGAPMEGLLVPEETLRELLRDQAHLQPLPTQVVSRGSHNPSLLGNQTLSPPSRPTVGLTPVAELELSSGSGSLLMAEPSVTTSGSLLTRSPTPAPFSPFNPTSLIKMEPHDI
ETV5, sequence (P41161 whole entry): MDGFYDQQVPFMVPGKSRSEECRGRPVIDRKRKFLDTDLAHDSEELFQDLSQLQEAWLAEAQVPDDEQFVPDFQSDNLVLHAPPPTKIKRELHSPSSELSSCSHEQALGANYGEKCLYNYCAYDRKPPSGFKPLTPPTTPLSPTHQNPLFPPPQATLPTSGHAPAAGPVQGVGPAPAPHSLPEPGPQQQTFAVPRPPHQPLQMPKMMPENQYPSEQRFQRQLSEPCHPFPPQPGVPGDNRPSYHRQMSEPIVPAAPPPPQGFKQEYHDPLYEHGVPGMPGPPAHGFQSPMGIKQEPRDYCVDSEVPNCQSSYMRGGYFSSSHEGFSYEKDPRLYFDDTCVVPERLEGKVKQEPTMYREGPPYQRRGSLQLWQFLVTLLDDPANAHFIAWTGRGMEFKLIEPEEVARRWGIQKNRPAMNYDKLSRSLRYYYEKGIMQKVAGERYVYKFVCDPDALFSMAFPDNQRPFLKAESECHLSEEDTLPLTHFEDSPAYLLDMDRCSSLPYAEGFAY
ETV6, sequence (P41212 whole entry): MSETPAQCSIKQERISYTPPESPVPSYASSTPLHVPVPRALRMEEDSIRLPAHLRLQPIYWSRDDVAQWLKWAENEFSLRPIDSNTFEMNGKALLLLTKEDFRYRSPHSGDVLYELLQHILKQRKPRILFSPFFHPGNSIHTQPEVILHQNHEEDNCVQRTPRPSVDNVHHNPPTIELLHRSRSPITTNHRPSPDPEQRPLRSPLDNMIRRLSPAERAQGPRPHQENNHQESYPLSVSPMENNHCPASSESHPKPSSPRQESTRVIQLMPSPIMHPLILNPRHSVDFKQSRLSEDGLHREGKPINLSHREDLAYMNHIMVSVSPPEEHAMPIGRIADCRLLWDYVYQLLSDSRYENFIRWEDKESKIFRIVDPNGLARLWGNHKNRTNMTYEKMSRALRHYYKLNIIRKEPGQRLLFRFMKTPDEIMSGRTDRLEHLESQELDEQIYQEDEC

## ATGCAG
ELK1
  binding signal: 1.04 fold enrichment (6-mer frequency, TF over GST control)
GABPA
  binding signal: 1.14 fold enrichment (6-mer frequency, TF over GST control)
ERG
  binding signal: 1.09 fold enrichment (6-mer frequency, TF over GST control)
ELF1
  binding signal: 1.03 fold enrichment (6-mer frequency, TF over GST control)
EHF
  binding signal: 1.08 fold enrichment (6-mer frequency, TF over GST control)
SPIB
  binding signal: 1.22 fold enrichment (6-mer frequency, TF over GST control)
FEV
  binding signal: 1.11 fold enrichment (6-mer frequency, TF over GST control)
ETV5
  binding signal: 1.05 fold enrichment (6-mer frequency, TF over GST control)
ELF4
  binding signal: 1.05 fold enrichment (6-mer frequency, TF over GST control)
ELK4
  binding signal: 1.15 fold enrichment (6-mer frequency, TF over GST control)
ETV2
  binding signal: 1.1 fold enrichment (6-mer frequency, TF over GST control)
ELF3
  binding signal: 1.05 fold enrichment (6-mer frequency, TF over GST control)
ETV1
  binding signal: 1.1 fold enrichment (6-mer frequency, TF over GST control)
ERF
  binding signal: 1.22 fold enrichment (6-mer frequency, TF over GST control)
ETV3L
  binding signal: 1.08 fold enrichment (6-mer frequency, TF over GST control)
ETS2
  binding signal: 1.11 fold enrichment (6-mer frequency, TF over GST control)
SPDEF
  binding signal: 1.05 fold enrichment (6-mer frequency, TF over GST control)
ETV3
  binding signal: 1.06 fold enrichment (6-mer frequency, TF over GST control)
ETV6
  binding signal: 1.06 fold enrichment (6-mer frequency, TF over GST control)
